# Measurements as given in PubChem BioAssay.
# Activity calls are given as the source filed them.
# Columns and labels:
# [1] = compounds binding Alexa647 anti-His antibody – biochemical, small-molecule microarray, 635 nm fluorescence, artefact control for SMM control protein annotation, primary screen (AID 1128); settings: higher = more signal;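 further: score merges feature fluorescence with signal-to-noise for each printed compound spot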
# [2] = test system: Human papillomavirus type 1a E7 protein (residues 1-88); assay: HPV1a E7 small-molecule binders, primary screen, biochemical, small-molecule microarray, residues 1-88, 635 nm (AID 1129); settings: small-molecule microarray binding, fluorescence 635 nm; higher = more signal
# [3] = biological target: Focal adhesion kinase 1 (Homo sapiens) (UniProt Q05397); assay: PTK2 protein binding on printed compound slides – biochemical, small-molecule microarray, 635/667 nm fluorescence, BSA, DTT, primary screen (AID 1130); settings: 635 nm fluorescence, higher = more signal;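 further: composite of spot emission at 667 nm and signal to noise over triplicate slides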
# Focal adhesion kinase 1 (Homo sapiens), sequence (Q05397 whole entry, looked up): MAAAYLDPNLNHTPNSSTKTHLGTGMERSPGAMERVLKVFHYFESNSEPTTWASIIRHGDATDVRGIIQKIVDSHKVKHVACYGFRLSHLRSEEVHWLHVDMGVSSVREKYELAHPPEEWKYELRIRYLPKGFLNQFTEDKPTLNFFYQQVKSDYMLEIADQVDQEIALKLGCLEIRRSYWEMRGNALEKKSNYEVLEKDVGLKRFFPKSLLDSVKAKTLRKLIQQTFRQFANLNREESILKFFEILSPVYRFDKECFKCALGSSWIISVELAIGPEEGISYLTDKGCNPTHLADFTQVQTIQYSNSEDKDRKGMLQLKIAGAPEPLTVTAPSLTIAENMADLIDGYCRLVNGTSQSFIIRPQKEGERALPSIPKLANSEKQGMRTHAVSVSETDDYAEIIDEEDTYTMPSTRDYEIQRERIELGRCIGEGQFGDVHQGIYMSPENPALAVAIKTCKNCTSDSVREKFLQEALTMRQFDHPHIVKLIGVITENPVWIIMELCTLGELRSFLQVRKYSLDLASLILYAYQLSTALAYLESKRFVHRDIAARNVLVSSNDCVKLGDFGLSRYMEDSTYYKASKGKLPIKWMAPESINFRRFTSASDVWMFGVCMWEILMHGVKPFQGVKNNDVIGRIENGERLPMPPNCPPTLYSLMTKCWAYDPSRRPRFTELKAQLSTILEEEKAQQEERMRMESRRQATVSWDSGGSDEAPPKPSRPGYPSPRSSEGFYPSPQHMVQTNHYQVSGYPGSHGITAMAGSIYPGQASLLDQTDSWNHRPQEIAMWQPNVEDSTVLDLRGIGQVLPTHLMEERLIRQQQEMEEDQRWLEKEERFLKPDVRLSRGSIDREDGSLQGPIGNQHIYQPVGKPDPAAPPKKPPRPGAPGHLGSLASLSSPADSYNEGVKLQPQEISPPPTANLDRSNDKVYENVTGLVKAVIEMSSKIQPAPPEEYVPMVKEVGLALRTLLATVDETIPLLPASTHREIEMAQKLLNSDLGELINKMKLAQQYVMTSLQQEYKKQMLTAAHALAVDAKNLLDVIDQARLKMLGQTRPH
# [4] = test system: Fibrinogen (Alexa647-labelled); assay: Alexa647-fibrinogen binding to printed small molecules – biochemical, small-molecule microarray, 635/667 nm fluorescence, artefact control for SMM control-protein annotation, profiling panel (AID 1131); settings: fibrinogen-A647 binding fluorescence, higher = more signal;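 further: z-score merges 667 nm fluorescence with per-spot signal-to-noise over triplicate slides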
# [5] = biological target: Follistatin (Homo sapiens) (UniProt P19883); assay: FST protein binding to printed compounds – biochemical, small-molecule microarray, 635/667 nm fluorescence, primary screen (AID 1132); settings: 635 nm fluorescence, higher = more signal
# Follistatin (Homo sapiens), sequence (P19883 whole entry, looked up): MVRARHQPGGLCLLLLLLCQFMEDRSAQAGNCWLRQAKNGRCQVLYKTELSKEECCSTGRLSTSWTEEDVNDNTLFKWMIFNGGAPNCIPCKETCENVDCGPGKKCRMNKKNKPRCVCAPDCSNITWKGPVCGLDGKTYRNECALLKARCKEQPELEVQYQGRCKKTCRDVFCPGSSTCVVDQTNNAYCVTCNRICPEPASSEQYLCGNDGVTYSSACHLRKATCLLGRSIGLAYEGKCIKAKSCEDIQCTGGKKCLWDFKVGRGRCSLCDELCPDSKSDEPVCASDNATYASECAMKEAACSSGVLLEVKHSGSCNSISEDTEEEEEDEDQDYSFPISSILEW
# [6] = biological target: Fibroblast growth factor 2 (Homo sapiens) (UniProt P09038); assay: basic fibroblast growth factor binding to printed compounds – biochemical, small-molecule microarray, 635/667 nm fluorescence, primary screen (AID 1133); settings: FGF2, fluorescence 635/667, higher = more signal
# Fibroblast growth factor 2 (Homo sapiens), sequence (P09038 whole entry, looked up): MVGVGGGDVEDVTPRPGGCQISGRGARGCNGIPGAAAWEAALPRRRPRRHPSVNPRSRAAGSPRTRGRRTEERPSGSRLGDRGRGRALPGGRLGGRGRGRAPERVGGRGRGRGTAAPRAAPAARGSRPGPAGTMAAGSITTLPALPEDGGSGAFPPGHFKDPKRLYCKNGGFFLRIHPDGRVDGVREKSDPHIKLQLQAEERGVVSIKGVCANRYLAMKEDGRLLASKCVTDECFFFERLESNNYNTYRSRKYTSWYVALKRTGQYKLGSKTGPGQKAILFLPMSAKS
# [7] = JC-1 mitochondrial potential readout, lung cancer cells – cell-based, A549, JC-1 fluorescence, basal, 24 h, 100 nL, profiling panel (AID 1138); settings: higher = more signal;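 further: A549 lung adenocarcinoma cells under basal conditions with no added stimulus; test concentration not given here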
# [8] = test system: Lefty1; assay: Lefty1 protein binding to printed compounds – biochemical, small-molecule microarray, 635/667 nm fluorescence, primary screen (AID 1139); settings: fluorescence 635/667, higher = more signal
# [9] = test system: wheat germ agglutinin (Triticum aestivum), Alexa647-labelled; assay: Alexa647-WGA lectin binding to printed small molecules – biochemical, small-molecule microarray, 635/667 nm fluorescence, artefact control for SMM control-protein annotation, profiling panel (AID 1140); settings: WGA-A647 binding, 635 nm fluorescence, higher = more signal;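 further: score merges 667 nm feature emission with signal to noise over triplicate slides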
# [10] = biological target: Luciferin 4-monooxygenase (Photinus pyralis) (UniProt P08659); assay: inhibition of purified Photinus pyralis luciferase – biochemical, luminescence, purified enzyme, 2006 set, primary screen (AID 1141); settings: purified firefly luciferase, SteadyGlo luminescence, 30 min; higher = more signal, called active from +8 up or from −8 down;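 further: cell-free assay with purified firefly luciferase at 100 ng per well in PBS; test concentration not given here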
# Luciferin 4-monooxygenase (Photinus pyralis), sequence (P08659 whole entry, looked up): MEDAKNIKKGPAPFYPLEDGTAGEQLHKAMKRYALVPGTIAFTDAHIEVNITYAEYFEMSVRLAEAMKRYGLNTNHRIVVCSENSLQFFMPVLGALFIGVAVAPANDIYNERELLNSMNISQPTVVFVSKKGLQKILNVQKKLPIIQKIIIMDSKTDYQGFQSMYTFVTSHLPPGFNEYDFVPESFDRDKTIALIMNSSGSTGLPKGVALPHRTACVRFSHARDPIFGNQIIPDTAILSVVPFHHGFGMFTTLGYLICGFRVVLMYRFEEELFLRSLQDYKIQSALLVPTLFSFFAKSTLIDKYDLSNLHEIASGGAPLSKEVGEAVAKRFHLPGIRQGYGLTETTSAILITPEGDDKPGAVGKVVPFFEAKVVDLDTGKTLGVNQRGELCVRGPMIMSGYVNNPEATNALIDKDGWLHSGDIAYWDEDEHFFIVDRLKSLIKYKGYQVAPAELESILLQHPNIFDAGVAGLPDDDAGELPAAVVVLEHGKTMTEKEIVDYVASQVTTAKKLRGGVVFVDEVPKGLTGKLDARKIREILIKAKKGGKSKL
SMILES,composite z-score [1],composite z-score [2],composite z-score [3],composite z-score [4],composite z-score [5],composite z-score [6],z-score [7],composite z-score [8],composite z-score [9],z-score [10]
CCOC(=O)C1=CCC(c2cccn2C(=O)OC(C)(C)C)N(S(=O)(=O)c2ccc(C)cc2)C1 (stereo not given),1.86,1.21,0.42,0.827,1.13,0.433,1.22,0.498,1.2,-0.997 (inactive)
C=C[C@H](OC)[C@@H](O)c1ccc(OC)c(O)c1,-0.495,-1.4,-0.833,-1.99,-0.857,0.598,0.793,-1.82,-0.609,-1.1 (inactive)
CO[C@H]1O[C@H](CO)[C@@H](OC(=O)Nc2cccc(F)c2)[C@H](OC(=O)c2cc3ccccc3[nH]2)[C@H]1OC(=O)c1cc2ccccc2[nH]1,-0.371,-0.486,0.23,0.836,0.498,-0.234,-0.68,0.379,0.513,-0.635 (inactive)
C=C[C@@H](CO)NS(=O)(=O)c1ccc(Br)cc1,-0.371,-0.371,0.169,-0.387,0.0216,-0.446,-0.297,-0.809,-0.448,-1.23 (inactive)
O=C(O)C1=CC[C@H]2C(=O)N(c3ccccc3)C(=O)[C@@H]12,0.39,1.2,0.424,0.272,0.845,-0.12,-1.27,0.0347,0.701,1.57 (inactive)
COCCOC(=O)N1C(=O)[C@@]2(c3cc(C#CCNC(N)=O)ccc31)[C@H](C(=O)Nc1nc3ccccc3s1)[C@H]1C(=O)O[C@H](c3ccccc3)[C@H](c3ccccc3)N1[C@@H]2c1ccc(O)cc1,0.216,0.93,0.164,0.9,1.31,0.802,-2.44,0.392,0.934,-0.518 (inactive)
C=C(C(=O)CC[C@@H](OC(=O)c1ccccc1-c1ccccc1C(=O)O)c1cccc(OCCO)c1)C(C)C,0.256,-0.481,-0.285,-0.0661,1.53,1.54,0.282,1.69,0.58,-1.62 (inactive)
O=C1O[C@H](c2ccccc2)[C@H](c2ccccc2)N2[C@H]1[C@@H](C(=O)N1CCN(c3ncccn3)CC1)[C@]1(C(=O)Nc3ccc(C#CC4(O)CCCCCC4)cc31)[C@H]2c1ccc(O)cc1,1.75,1.2,0.62,0.902,0.951,0.89,1.36,0.58,1.06,-1.63 (inactive)
O=C1N(Cc2ccccc2)Cc2ccccc2C[C@@]12COC(c1ccc(OCCCO)cc1)=N2,2.26,1.16,0.622,-0.143,1.39,0.22,-0.503,-0.197,0.196,-1.26 (inactive)
Cc1ccc(S(=O)(=O)N2[C@@H](c3ccccc3)C(C(=O)O)=CC[C@H]2c2ccc(F)cc2)cc1,0.686,1.29,0.779,1.13,0.164,-1.34,-0.679,1.36,1.05,2.52 (inactive)
Cc1cccc([C@H]2C[C@H]3C(Br)=C[C@@]2(CO)C(=O)[C@]32CO2)c1,0.338,-0.15,0.259,-1.05,0.39,-0.117,-0.843,0.433,-0.549,0.75 (inactive)
CC(C)(C)OC(=O)CC[C@]1(C(=O)N2CCOCC2)COC(c2ccc(OCCCO)cc2)=N1,2.44,0.882,0.427,0.507,-0.0198,-0.225,1.62,-0.692,0.672,-1.06 (inactive)
C=CC[C@]1(C(N)=O)N=C(c2ccc(OCCCO)cc2)O[C@H]1c1ccccc1N=[N+]=[N-],1.98,0.766,-0.336,0.753,1.12,0.812,1.62,-0.0005,0.762,-14.1 (active)
CC(C)[Si]1(C(C)C)OCc2cc(-c3ccc(-c4ccc(Cl)c(Cl)c4)o3)nc(-c3ccc(Oc4ccccc4)cc3)c21,-0.768,-1.88,-0.0554,-1.02,-1.21,-1.57,0.229,-1.34,-0.0312,0.586 (inactive)
COC(=O)C1(CC(C)C)C=C2C(=C(C)C(=O)C2C)CN1 (stereo not given),2.95,0.098,0.183,-0.423,0.901,-0.583,1.05,-0.368,0.67,1.98 (inactive)
C=CCC(OC(C)=O)[C@@H]1[C@@H](N(Cc2ccc(-c3ccccc3)cc2)C(=O)Cc2ccc(OC)cc2)c2cc(OCCCO)ccc2N1C(=O)Cc1ccc(OC)cc1 (stereo not given in full),0.271,0.0716,1.78,0.513,0.7,0.0471,0.462,0.161,0.365,0.355 (inactive)
Cc1ccc(N2C(=O)c3ccccc3[C@@H](C(=O)NCCN3CCOCC3)[C@@H]2c2ccc(CO)cc2)nc1,-0.227,-0.818,-0.317,-2.27,0.37,-1.08,-0.0724,-0.702,-0.183,1.09 (inactive)
COCCCNC(=O)[C@]1(Cc2ccccc2CN=[N+]=[N-])N=C(c2ccc(OCCCO)cc2)O[C@@H]1c1ccccc1N=[N+]=[N-],2.6,1.2,0.641,0.927,0.564,0.854,0.398,-0.108,1.2,-6.03 (inactive)
COC(=O)c1ccc(OC)c(/C=C\CC(OC(=O)c2ccncc2)c2ccccc2)c1 (stereo not given),0.429,-0.0099,-0.111,-0.237,1.1,1.22,1.64,0.904,0.947,-1.89 (inactive)
O=C1OCCC/C=C\[C@H]2OC34C=CCN(Cc5ccccc5)C(=O)[C@H]3N(CCO)C(=O)[C@@H]4C12 (stereo not given in full),-0.941,0.444,-0.287,-0.956,-0.296,-0.259,1.64,0.398,-0.889,-1.56 (inactive)
C=C(/C=C\CNS(=O)(=O)c1ccc(C)cc1)[C@H](O)[C@H]1CCCN1S(=O)(=O)c1ccccc1[N+](=O)[O-],0.721,0.427,0.445,0.191,0.216,0.272,-0.321,0.177,0.878,-1.1 (inactive)
